Legend:
[1] = test system: P. falciparum NF54-pfs16-GFP early (I-III) stage gametocytes; test: relative % inhibition of viable gametocyte number; higher = more gametocytocidal; details: stage: early (I-III) gametocyte, incubation 72 h
Method in brief: (§1)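 In 384-well poly-D-lysine imaging plates, NF54 pfs16-GFP gametocytes (magnet-isolated, early I/IIa on day 2 or late on day 8; 10% parasitaemia, 0.1% haematocrit) received compound in duplicate at 5 or 0.5 µM. Plates stood 72 h at 37°C in 5% CO2 and 5% O2, then overnight with MitoTracker Red before confocal imaging, where elongated GFP objects with MitoTracker signal above cut-off counted as viable. Relative inhibition was calculated against vehicle and positive-control wells on the same plate.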

[2] = test system: P. falciparum NF54-pfs16-GFP late (IV-V) stage gametocytes; test: as above; details: stage: late (IV-V) gametocyte, incubation 72 h
Method in brief: as §1

Structure (SMILES) | relative % inhibition ([1]; 0.5 µM) | relative % inhibition ([1]; 5 µM) | relative % inhibition ([2]; 0.5 µM) | relative % inhibition ([2]; 5 µM)
CC(=O)Nc1nnc(SCc2c(C)cc(C(C)(C)C)cc2C)s1 | 13.5% | 19.8% | -4.86% | 60.7%
CCCCCCc1cc2cc(-c3csc(C=Cc4ccccc4)n3)c(=O)oc2cc1O | 18.9% | 101% | 31.2% | 104%
CC(C)OCc1cc(CN2CCN(c3cccc(Cl)c3)CC2)c(O)c2ncccc12 | 10.9% | 96.4% | 8.7% | 98.4%
c1ccc(Cn2c(N=Nc3c(Nc4ccccc4)ccc4ccccc34)nc3ccccc32)cc1 | 62.1% | 106% | 102% | 100%
Cc1ccc(F)cc1NC(=O)c1cc(Cl)ccc1Nc1ccccc1 | 23.8% | 73.8% | 23.8% | 46.8%
Cc1ccc(-c2cc3nc4c(c(O)n3n2)CCCC4)cc1 | 5.35% | -1.24% | 4.75% | 9.04%
COc1ccc2c(c1)OC(O)(C(F)(F)C(F)(F)F)CC2=O (stereo not drawn) | -12.9% | -4.42% | 8.91% | 10.1%
O=C(Nc1ccc(-c2nc3cc4ccccc4cc3[nH]2)cc1)c1cccc(Br)c1 | 23.2% | 34.5% | -2.59% | 7.93%
CC(C)(C)c1ccc(C(=O)Nc2nc3ccccc3s2)cc1 | 0.793% | 31% | 6.03% | 2.42%
Cc1cc(N2CCCC2)nc(Nc2ccc(NC(=O)CCc3ccccc3)cc2)n1 | 53.7% | 89.6% | 6.75% | 21%
CCCCNCC(O)(c1ccc(Cl)cc1)c1ccc(Cl)cc1 | 10.1% | 88.5% | 12.2% | 44%
O=C(c1ccccc1F)N(Cc1ccc(Cl)cc1)c1ccccn1 | -17.2% | -20.6% | 2.03% | 16.8%
Cc1nc2ccccc2c(O)c1CC=C(Cl)Cl | 4.23% | 3.33% | 33.4% | 49.4%
COc1ccc(CCNC(=O)c2cc(S(=O)(=O)N3CC(C)CC(C)C3)ccc2Sc2ccc(F)cc2)cc1OC (stereo not drawn) | 10.1% | -11.3% | 17.9% | 20.1%
CCN(CC)CCCNc1nc(-c2ccc(Cl)cc2)nc2ccccc12 | 11.6% | 96.5% | 13.1% | 23.5%
COc1ccc(C(=O)Nc2ccc3nc(N4CCCCC4)cc(C)c3c2)cc1OC | -8% | 7.62% | 3.3% | 51.2%
FC(F)(F)c1ccc(Nc2nnnc3ccccc23)cc1 | 7.13% | 2.85% | 25% | 7.26%
COc1ccc(Br)cc1C1Nc2ccc3ccccc3c2C2=C1C(=O)CC(c1ccccc1)C2 (stereo not drawn) | 27.7% | 70.3% | 2.99% | 16.2%
CCCCNc1nc(NC(C)(C)C)nc(NC(C)(C)C)n1 | -7.87% | 40.6% | 31.7% | 43.5%
O=C(Nc1nc(-c2ccccn2)cs1)c1ccccc1Br | 10.8% | 93.2% | -7.93% | 68.6%
Cc1ccc(C2CC(C(F)(F)F)n3nc(C(=O)N4CCN(C(c5ccccc5)c5ccccc5)CC4)cc3N2)cc1 (stereo not drawn) | 3.32% | 13.2% | 17.1% | -7.7%
Cc1ccc(-c2cc3c(nn2)-c2ccccc2C3=O)cc1 | 2.74% | 95% | 102% | 70.6%
CCOC(=O)c1cn(CC)c2cc(N(C)CCc3ccc(OC)c(OC)c3)c(F)cc2c1=O | 38.6% | 51.6% | 72.3% | 97.7%
O=C(Nc1ccc(Cl)c(Cl)c1)Nc1ccc(Cl)c(Cl)c1 | 4.74% | 96% | 17.5% | 48.8%

Structure (SMILES) | relative % inhibition ([1]; 0.5 µM) | relative % inhibition ([1]; 5 µM) | relative % inhibition ([2]; 0.5 µM) | relative % inhibition ([2]; 5 µM)
Cc1ccc(-c2cc3c(SCC(=O)Nc4cc(C(F)(F)F)ccc4Cl)nccn3n2)cc1 | -5.62% | -12% | 14.7% | -15.9%
CCCc1c(C)nc2ccc(Br)cc2c1O | 4.64% | -4.44% | 25.1% | 59.8%
COc1ccc(NC(=O)C2c3ccccc3C(=O)N(CC(C)C)C2c2cccs2)cc1 (stereo not drawn) | 52.4% | 102% | 25.7% | 52.6%
OC(CNCc1ccccc1)Cn1c2ccccc2c2ccccc21 (stereo not drawn) | 0.736% | 89.9% | 21.5% | 84.7%
CCOc1ccc(-c2nc(NC(=O)c3cccc(S(C)(=O)=O)c3)sc2C)cc1 | 17.8% | 15.4% | 4.66% | -3.57%
COc1ccc(C2Sc3ccccc3N=C3C2=C(O)c2ccccc23)cc1 (stereo not drawn) | 6.74% | 20.4% | 24% | 51.1%
CCOc1ccccc1CNC(=O)C1c2ccccc2C(=O)N(CC(C)C)C1c1cccs1 (stereo not drawn) | 6.2% | 54.1% | -4.49% | -12.6%
O=C(CCl)NCCOc1ccc(Cl)cc1Cl | 24% | 9.39% | 8.06% | 5.3%
Cc1cc(Nc2ccc(C)c(Cl)c2)n2nc(C(F)(F)F)nc2n1 | -5.05% | -8.28% | 13.1% | -2.09%
CN1CCN(c2ccc(Nc3c4ccccc4nc4ccccc34)cc2)CC1 | 100% | 101% | 91.3% | 104%
Cc1ccc2nc(C)cc(Nc3cccc(C(F)(F)F)c3)c2c1 | -7.3% | 60.2% | 26.7% | 19.3%
COc1ccc(C)c2sc(N(Cc3cccnc3)C(=O)c3ccc(C#N)cc3)nc12 | 11.9% | 35.9% | -23.5% | 7.81%
CCOc1cccc2sc(N(Cc3cccnc3)C(=O)C3CCCCC3)nc12 | 16.6% | 53.7% | -9.86% | 11.9%
Cc1cc(C=C2SC(=Nc3ccccc3)N(C3CCCC3)C2=O)c(C)n1-c1ccc(Cl)cc1 | 15% | 2.67% | -2.31% | 31.2%
COc1ccc2c(c1OC)C(=O)N1c3ccccc3N=C(c3ccc(C)cc3)CC21 (stereo not drawn) | 11.7% | 60.6% | -8.16% | 5.82%
O=C(CSc1ccc2nnc(-c3cccc(F)c3)n2n1)Nc1ccc2c(c1)OCO2 | 10.3% | 1.63% | 19% | 32.1%
COc1ccc(C(O)(CCC(C)C)C(CN2CCOCC2)c2ccc(Cl)cc2)cc1 (stereo not drawn) | 6.71% | 94.3% | 12.1% | 25%
CCCCc1ccc(NS(=O)(=O)c2cc3c4c(c2)CCN4C(=O)CC3)cc1 | 12.3% | 1.37% | 0.5% | -7.42%
FC(F)(F)c1cccc(Nc2nc(-c3ccccc3)nc3ncccc23)c1 | 5.1% | -19.6% | 2.84% | -1.26%
O=C1c2ccccc2C2=Nc3ccccc3SC(c3cccc(F)c3)C12 (stereo not drawn) | 30.8% | 27.4% | 43.7% | 83.8%
COc1cccc(Nc2nc(NCCO)c3ccccc3n2)c1 | 0% | -12.9% | 17.4% | 50.8%
CCOc1cc(Br)c(C(C)NC(=O)c2cccc(OC)c2)cc1OCC (stereo not drawn) | 9.37% | 46.2% | 11.2% | 42.6%
O=C(Nc1cccc(C(F)(F)F)c1)c1cc(Cl)ccc1O | -0.916% | 104% | 15% | 30.1%
CCOc1ccccc1NC(=O)CN1CCN(C(=O)c2ccco2)CC1 | 11.3% | 9% | -18.2% | -2.45%

Structure (SMILES) | relative % inhibition ([1]; 0.5 µM) | relative % inhibition ([1]; 5 µM) | relative % inhibition ([2]; 0.5 µM) | relative % inhibition ([2]; 5 µM)
COc1cc(OC)c(N(C)C(=O)c2cc3c(s2)-c2ccccc2S(=O)(=O)C3)cc1Cl | 52.2% | 93.9% | 28.5% | 44.6%
OC(CNCC1CCCO1)Cn1c2ccc(Cl)cc2c2cc(Cl)ccc21 (stereo not drawn) | 16.5% | 31.6% | 45.5% | 75.6%
O=C(Nc1ccc(Cl)cc1C(=O)Nc1ccncc1)c1ccc(Cl)cc1Cl | 20.3% | 31.8% | -5.7% | -20.8%
Cc1ccc(Nc2nc(-c3ccccn3)cs2)cc1 | 69.6% | 93.5% | 95.4% | 98.4%
COc1ccccc1CNC(=O)C1c2ccccc2C(=O)N(CC(C)C)C1c1cccs1 (stereo not drawn) | -0.661% | 31.9% | -10.4% | -4.52%
CCOc1ccc2c(c1)CN(Cc1ccc(Cl)cc1)CO2 | 15.1% | 84.1% | 16.2% | 41.4%
Oc1ccccc1CNCC12CC3CC(CC(C3)C1)C2 | 91.6% | 84.2% | 44.7% | 29.3%
COc1ccc(C(=O)C2CC2c2ccc(Cl)cc2)cc1 (stereo not drawn) | 8.75% | 79.1% | 14.7% | 48.3%
O=C(NC1CCCCC1)C(c1cccs1)N(CCc1ccccc1)C(=O)c1ccco1 (stereo not drawn) | 0.574% | 17.5% | 5.55% | 6.74%
Cc1ccc(N2C(=O)C3C(C2=O)C2(c4ccccc4)C(=O)C3(c3ccccc3)C(c3ccccc3)=C2c2ccccc2)cc1 (stereo not drawn) | 20.5% | 53.3% | 45.4% | 58.1%
Cc1cc(N(C)C)nc(Nc2ccc(NC(=O)Nc3ccccc3)cc2)n1 | 24.5% | 8.02% | 24% | 1.55%
COc1cc(-c2nc(-c3ccc(Sc4ccccc4)cc3)c(-c3ccccc3)[nH]2)cc(OC)c1O | 27% | 86.1% | 3.44% | -21%
Nc1ccn(C2O[C@H](CO)[C@@H](O)[C@H]2O)c(=O)n1 (stereo partly drawn) | -12.7% | 9.7% | 8.91% | -10.9%
CC(C)=CCN1CCC(C(=O)Nc2ccc(-c3nc4ccccc4[nH]3)cc2)CC1 | 3.42% | 74.1% | 16.4% | -15.7%
CN1CCN(c2nc(Nc3ccc(O)cc3)nc3ccccc23)CC1 | -17.7% | -9.15% | -10.7% | -15.5%
COc1ccc(C(=O)C(CCC(CNC(C)(C)C)C(=O)c2ccc(OC)cc2)CNC(C)(C)C)cc1 (stereo not drawn) | 62.7% | 94% | 10.9% | 104%
O=C(Nc1cccc(-c2nc3ccccc3[nH]2)c1)c1cccc(NC(=O)c2ccco2)c1 | 12.9% | 20.8% | -1.52% | 0.95%
COc1ccc(-c2nonc2NC(=O)c2cccc(C)c2)cc1OC | 15.3% | 39.2% | -13.4% | -9.12%
c1ccc(C2=Nc3ccccc3N=C(c3ccccc3)c3ccccc32)cc1 | 35.8% | 101% | 15.2% | 47.2%
CCN(Cc1ccccc1)C1CCN(Cc2cc(Br)ccc2O)CC1 | 27.8% | 99% | 35.1% | 68.6%
COc1ccc(-c2nc(N3CCN(C(=O)C4CCCCC4)CC3)c3c4c(sc3n2)CCCC4)cc1 | -24.1% | 55.7% | 92.2% | 86.8%
CCCn1c(=N)c(C(=O)NC2CCCCC2)cc2c(=O)n3cccc(C)c3nc21 | 13.4% | 24.4% | -19.9% | 8.02%
CCOC(=O)c1cnc2c(C)cc(C)cc2c1Nc1ccc(OC)c(OC)c1 | 2.37% | 7.56% | -4.75% | 3.59%
COc1ccc2nc(C)cc(Nc3ccc(Cl)cc3)c2c1 | -10.1% | 13.9% | 7.89% | 11.7%

From the supplement of paper PMC3842684
